Reference: PubChem BioAssay (NCI)
About 83,000 compounds went through this panel and 20% of them were active in at least one assay; those are over-represented in the sample as a whole.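 Percent growth is the endpoint: 0 to 100 indicates growth inhibition (40 means 60% inhibition), 0 means no net growth, and negative values indicate cell death.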 Calls of active or inactive are those of the source. How the source made its calls: active means growth percent below 10; inactive means the rest.

Legend:
Assay in all cases: NCI-60 one-dose screen, 48 h (100 = growth as untreated, 0 = no growth, -100 = all killed)
SK-MEL-2 melanoma = settings: 10 µM unless noted
EKVX NSCLC = settings: 10 µM unless noted
SN12C renal = settings: 10 µM unless noted
UO-31 renal = settings: 10 µM unless noted
ACHN renal = settings: 10 µM unless noted
CAKI-1 renal = settings: 10 µM unless noted
A498 renal = settings: 10 µM unless noted
CCRF-CEM leukemia = settings: 10 µM unless noted
OVCAR-8 ovarian = settings: 10 µM unless noted
OVCAR-5 ovarian = settings: 10 µM unless noted
OVCAR-4 ovarian = settings: 10 µM unless noted
IGROV1 ovarian = settings: 10 µM unless noted
OVCAR-3 ovarian = settings: 10 µM unless noted
HS 578T breast = settings: 10 µM unless noted
NCI/ADR-RES ovarian = settings: 10 µM unless noted
MOLT-4 leukemia = settings: 10 µM unless noted
SR leukemia = settings: 10 µM unless noted
RPMI-8226 leukemia = settings: 10 µM
SK-OV-3 ovarian = settings: 10 µM

Measured: growth

CN(C)c1ccc(/C=C(\C#N)c2cc3ccccc3n2C)cc1
active: A498 renal -9.38% | OVCAR-3 ovarian -4.72% | NCI/ADR-RES ovarian 7.61%
inactive: SK-MEL-2 melanoma 54.7% | EKVX NSCLC 41.6% | SN12C renal 38.7% | UO-31 renal 51.7% | ACHN renal 38.9% | CAKI-1 renal 30.7% | CCRF-CEM leukemia 19.1% | OVCAR-8 ovarian 34.8% | OVCAR-5 ovarian 38.5% | OVCAR-4 ovarian 40.3% | IGROV1 ovarian 26.7% | HS 578T breast 20.9%

O=c1c2c(=NCCN3CCCC3)cc3c(=O)n(CCCN4CCOCC4)c(=O)c4c(-c5ccc(CN6CCCC6)cc5)cc(c(O)n1CCCN1CCOCC1)c2c4-3
active: SK-MEL-2 melanoma -40.8% | EKVX NSCLC -37% | SN12C renal -25.5% | UO-31 renal -6.74% | ACHN renal -4.38% | CAKI-1 renal 0.0079% | A498 renal -85% | CCRF-CEM leukemia -4.42% | MOLT-4 leukemia 0.115% | SR leukemia 3.49% | OVCAR-8 ovarian -10.7% | OVCAR-5 ovarian -34.6% | OVCAR-4 ovarian -50.7% | IGROV1 ovarian -25.4% | OVCAR-3 ovarian -22.5% | HS 578T breast -26.3% | NCI/ADR-RES ovarian -0.981%

COc1cc(Cn2cc(F)c(=O)[nH]c2=O)cc(OC)c1
inactive: SK-MEL-2 melanoma 114% [50 µM] | EKVX NSCLC 98.6% [50 µM] | SN12C renal 98.9% [50 µM] | UO-31 renal 75.3% [50 µM] | ACHN renal 101% [50 µM] | CAKI-1 renal 92.9% [50 µM] | A498 renal 98.2% [50 µM] | CCRF-CEM leukemia 103% [50 µM] | MOLT-4 leukemia 103% [50 µM] | SR leukemia 103% [50 µM] | OVCAR-8 ovarian 101% [50 µM] | OVCAR-5 ovarian 101% [50 µM] | OVCAR-4 ovarian 108% [50 µM] | IGROV1 ovarian 106% [50 µM] | OVCAR-3 ovarian 126% [50 µM] | HS 578T breast 96.7% [50 µM] | NCI/ADR-RES ovarian 112% [50 µM]

Cc1cc(O)cc2c1[C@H]1CC[C@]3(C)[C@@H](O)CC[C@H]3[C@@H]1C=C2
inactive: SK-MEL-2 melanoma 86.4% | EKVX NSCLC 105% | SN12C renal 98.5% | UO-31 renal 98.4% | ACHN renal 96.7% | CAKI-1 renal 108% | A498 renal 118% | CCRF-CEM leukemia 69.4% | MOLT-4 leukemia 79% | RPMI-8226 leukemia 80.8% | OVCAR-8 ovarian 95.3% | OVCAR-5 ovarian 114% | OVCAR-4 ovarian 110% | SK-OV-3 ovarian 115% | IGROV1 ovarian 74.4% | OVCAR-3 ovarian 108% | HS 578T breast 86.5% | NCI/ADR-RES ovarian 53.2%

c1ccc(-c2n(Cc3ccc4ccccc4c3)c3ccccc3[n+]2Cc2ccc3ccccc3c2)cc1
inactive: NCI/ADR-RES ovarian 46.4%
active: SK-MEL-2 melanoma -36.1% | EKVX NSCLC 3.45% | SN12C renal -79.4% | UO-31 renal -79.7% | ACHN renal -4.48% | CAKI-1 renal -44.7% | A498 renal -40.6% | CCRF-CEM leukemia 2.6% | MOLT-4 leukemia -21.8% | SR leukemia -23.6% | OVCAR-8 ovarian -22.9% | OVCAR-5 ovarian 2.69% | IGROV1 ovarian -77.5% | OVCAR-3 ovarian -84.2% | HS 578T breast -33.8%

O=S(=O)(OCCO)c1ccccc1
inactive: SK-MEL-2 melanoma 102% | EKVX NSCLC 103% | SN12C renal 96.2% | UO-31 renal 90.4% | ACHN renal 104% | CAKI-1 renal 88.2% | A498 renal 110% | CCRF-CEM leukemia 61.8% | MOLT-4 leukemia 108% | SR leukemia 100% | RPMI-8226 leukemia 103% | OVCAR-8 ovarian 90.6% | OVCAR-5 ovarian 92% | OVCAR-4 ovarian 109% | SK-OV-3 ovarian 109% | IGROV1 ovarian 113% | OVCAR-3 ovarian 112% | HS 578T breast 108% | NCI/ADR-RES ovarian 102%

Fc1c[c-]c(-c2ccccn2)c(F)c1.Fc1c[c-]c(-c2ccccn2)c(F)c1.[Cl][Pt+].[Cl][Pt+].c1ccc([PH+](C[PH+](c2ccccc2)c2ccccc2)c2ccccc2)cc1
inactive: EKVX NSCLC 12.4% | UO-31 renal 75.9% | ACHN renal 89.3% | CAKI-1 renal 41.4% | A498 renal 21.6% | MOLT-4 leukemia 23.4% | SR leukemia 19.7% | OVCAR-8 ovarian 15.1% | OVCAR-5 ovarian 49.2% | IGROV1 ovarian 21.2% | HS 578T breast 26.1% | NCI/ADR-RES ovarian 97.9%
active: SK-MEL-2 melanoma 8.6% | SN12C renal 5.5% | OVCAR-4 ovarian 6.98% | OVCAR-3 ovarian 7.81%

CCN1CCN(c2ccc(Nc3ncc4ccc5ncn(C(C)C)c5c4n3)nc2)CC1
active: SK-MEL-2 melanoma -56.7% | EKVX NSCLC -6.84% | SN12C renal 4.25% | UO-31 renal -5.17% | ACHN renal 2.84% | CAKI-1 renal -10.7% | A498 renal -61.5% | CCRF-CEM leukemia 4.85% | MOLT-4 leukemia 2.48% | SR leukemia 3.9% | OVCAR-5 ovarian 4.92% | OVCAR-4 ovarian 5.12% | IGROV1 ovarian -4.82% | OVCAR-3 ovarian -28.2% | HS 578T breast -20.8% | NCI/ADR-RES ovarian 2.06%
inactive: OVCAR-8 ovarian 13.6%

COC(=O)CCC(=O)c1ccccc1
inactive: SK-MEL-2 melanoma 110% | EKVX NSCLC 89.7% | SN12C renal 103% | UO-31 renal 118% | ACHN renal 106% | CAKI-1 renal 96.8% | A498 renal 112% | CCRF-CEM leukemia 101% | MOLT-4 leukemia 101% | SR leukemia 90.9% | RPMI-8226 leukemia 98.6% | OVCAR-8 ovarian 102% | OVCAR-5 ovarian 98.4% | OVCAR-4 ovarian 112% | SK-OV-3 ovarian 119% | OVCAR-3 ovarian 111% | HS 578T breast 123%

CCCCC1COc2cccc3c(SCC(=O)N(C)c4cccc5ccccc45)cc[n+]1c23 (stereo not drawn)
inactive: SK-MEL-2 melanoma 102% | EKVX NSCLC 109% | SN12C renal 98.7% | UO-31 renal 94.1% | ACHN renal 104% | CAKI-1 renal 98.7% | CCRF-CEM leukemia 99.8% | MOLT-4 leukemia 102% | SR leukemia 96.1% | RPMI-8226 leukemia 89.5% | OVCAR-8 ovarian 102% | OVCAR-5 ovarian 112% | OVCAR-4 ovarian 99% | IGROV1 ovarian 111% | OVCAR-3 ovarian 107% | HS 578T breast 108% | NCI/ADR-RES ovarian 104%

COc1cc(-c2nc(SC(C)C)nc(Nc3cccc(C)c3)c2C#N)cc(OC)c1OC
inactive: SK-MEL-2 melanoma 118% | EKVX NSCLC 109% | SN12C renal 102% | UO-31 renal 84.8% | ACHN renal 103% | CAKI-1 renal 94.5% | A498 renal 102% | CCRF-CEM leukemia 104% | MOLT-4 leukemia 93.5% | SR leukemia 95% | OVCAR-8 ovarian 93.5% | OVCAR-5 ovarian 107% | OVCAR-4 ovarian 107% | IGROV1 ovarian 103% | OVCAR-3 ovarian 115% | HS 578T breast 104% | NCI/ADR-RES ovarian 105%

COc1ccc(-c2nn(-c3ccc(NC(=O)c4ccc(Cl)c(Cl)c4)cc3)cc2-c2ccncc2)cc1Cl
inactive: SK-MEL-2 melanoma 43.5% | EKVX NSCLC 56.4% | SN12C renal 80.5% | ACHN renal 52.6% | CCRF-CEM leukemia 37.4% | MOLT-4 leukemia 13.8% | OVCAR-8 ovarian 63.8% | OVCAR-5 ovarian 60.9% | SK-OV-3 ovarian 65.6% | IGROV1 ovarian 61.9% | OVCAR-3 ovarian 56.7%
active: UO-31 renal 2.82% | CAKI-1 renal -13.7% | A498 renal -0.135% | RPMI-8226 leukemia -35.4%

COc1ccc(/C=C(\C#N)c2cc3ccccc3n2C)cc1
active: A498 renal -12.9% | OVCAR-3 ovarian -34.3% | HS 578T breast 2.89%
inactive: SK-MEL-2 melanoma 67% | EKVX NSCLC 39.1% | SN12C renal 44.7% | UO-31 renal 48.5% | ACHN renal 45.5% | CAKI-1 renal 33.5% | CCRF-CEM leukemia 18.3% | MOLT-4 leukemia 17.4% | SR leukemia 18.7% | OVCAR-8 ovarian 34.2% | OVCAR-5 ovarian 39.7% | IGROV1 ovarian 34.7%

COc1cc2cc(Oc3ccc(NC(=O)Nc4cccc(C(F)(F)F)c4)cc3)c(C)nc2cc1OCCN1CCCCC1
active: SK-MEL-2 melanoma -65.9% | SN12C renal -88.9% | UO-31 renal -92.1% | ACHN renal -73.3% | CAKI-1 renal -77.7% | CCRF-CEM leukemia 1.49% | MOLT-4 leukemia -54.9% | SR leukemia -19.4% | OVCAR-8 ovarian -38.7% | OVCAR-4 ovarian -12.9% | IGROV1 ovarian -31.2% | OVCAR-3 ovarian -92.6% | HS 578T breast -53.6%
inactive: EKVX NSCLC 27.5% | A498 renal 51% | OVCAR-5 ovarian 61.6% | NCI/ADR-RES ovarian 20.1%

c1ccc(-c2n(Cc3ccc4ccccc4n3)c3ccccc3[n+]2Cc2ccc3ccccc3n2)cc1
active: SK-MEL-2 melanoma -20.7% | SN12C renal 2.63% | CAKI-1 renal -17.6% | A498 renal -16.4% | SR leukemia -19.1% | OVCAR-8 ovarian 7.66% | OVCAR-4 ovarian 7.64% | IGROV1 ovarian -34.3% | OVCAR-3 ovarian 0.883% | HS 578T breast 2.04%
inactive: EKVX NSCLC 13.5% | UO-31 renal 27.8% | ACHN renal 34.2% | CCRF-CEM leukemia 12.5% | OVCAR-5 ovarian 12.8%

COC(=O)c1c2c(c(C)[n+]([O-])c1C)C(=O)C=C(NCc1ccc(Cl)cc1)C2=O
active: SK-MEL-2 melanoma -30.9% | EKVX NSCLC -50% | SN12C renal -84.9% | UO-31 renal -9.07% | ACHN renal -19.1% | CAKI-1 renal -3.15% | CCRF-CEM leukemia -6.94% | MOLT-4 leukemia -32.2% | SR leukemia 3.91% | RPMI-8226 leukemia -16.2% | OVCAR-8 ovarian 2.34% | OVCAR-5 ovarian -69% | IGROV1 ovarian -50.9% | OVCAR-3 ovarian -28.6% | HS 578T breast -19% | NCI/ADR-RES ovarian -15.1%

CN1CCC(OC2c3ccccc3CCc3ccccc32)CC1
inactive: SK-MEL-2 melanoma 113% | EKVX NSCLC 84.9% | SN12C renal 93.9% | UO-31 renal 73.4% | ACHN renal 97.5% | CAKI-1 renal 75.4% | A498 renal 77.9% | CCRF-CEM leukemia 94.1% | MOLT-4 leukemia 99.5% | SR leukemia 96.5% | RPMI-8226 leukemia 88% | OVCAR-8 ovarian 97.6% | OVCAR-5 ovarian 95.3% | OVCAR-4 ovarian 94.4% | SK-OV-3 ovarian 96% | IGROV1 ovarian 109% | OVCAR-3 ovarian 106% | HS 578T breast 87.4% | NCI/ADR-RES ovarian 96.5%
